Results published in PubChem BioAssay (EPA / NIEHS).
Calls of active or inactive are those of the source. Rule for the calls: active = hit-call score of the fitted dose curve at least 0.9, where 1 is the maximum; inactive = score below 0.9.

Key:
Settings in all cases: mRNA level, 48 h; actives raise or lower the signal
[1] = read-out: Early growth response protein 1 (EGR1) transcription factor, EGR1 (gene 1958); assay: LTEA_HepaRG_EGR1: Life Technologies and Expression Analysis (LTEA) Assay for Early growth response protein 1 (EGR1) transcription factor using HepaRG (AID 2283490)
Outline: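 EGR1 transcript levels quantified by qRT-PCR (Fluidigm arrays) against three housekeeping genes after 48 h chemical exposure of HepaRG cells. Eight-point half-log series topping at 100 uM, 0.5% DMSO vehicle, analyzed for gain or loss.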

[2] = read-out: Ezrin (EZR), EZR (gene 7430); assay: LTEA_HepaRG_EZR: Life Technologies and Expression Analysis (LTEA) Assay for Ezrin (EZR) using HepaRG (AID 2283491)
Outline: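 Read-out is EZR transcript level by qRT-PCR, normalized to three housekeeping genes and fitted bidirectionally against the DMSO control. Human HepaRG cells received test chemicals for 48 h at eight half-log concentrations up to 100 uM in 0.5% DMSO.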

[3] = read-out: Cytochrome P450 3A7 (Homo sapiens) (UniProt P24462); assay: LTEA_HepaRG_CYP3A7: Life Technologies and Expression Analysis (LTEA) Assay for CYP3A7 using HepaRG (AID 2283492)
Outline: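 Human HepaRG liver cells, 48 h post-plating, switched to serum-free induction medium and exposed in duplicate for 48 h. Dosing: 100 uM top, half-log dilutions, 8 points, 0.5% DMSO vehicle. Read-out: CYP3A7 mRNA, gain or loss fitted against DMSO baseline.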

[4] = read-out: CYP3A5 (gene 1577); assay: LTEA_HepaRG_CYP3A5: Life Technologies and Expression Analysis (LTEA) Assay for CYP3A5 using HepaRG (AID 2283493)
Outline: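 Readout was CYP3A5 mRNA by qRT-PCR. HepaRG cultures were exposed for 48 h in serum-free induction medium to chemicals at up to 100 uM, and responses were fitted in both directions relative to DMSO vehicle.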

[5] = read-out: Fatty Acid-Binding Protein 1 (FABP1), FABP1 (gene 2168); assay: LTEA_HepaRG_FABP1: Life Technologies and Expression Analysis (LTEA) Assay for Fatty Acid-Binding Protein 1 (FABP1) using HepaRG (AID 2283494)
Outline: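 FABP1 expression by TaqMan qRT-PCR, normalised to three housekeeping genes, in HepaRG cells after 48 h chemical treatment. Eight-point half-log series topping at 100 uM in 0.5% DMSO, duplicates; gain or loss fitted relative to vehicle.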

[6] = read-out: Cytochrome P450 7A1 (Homo sapiens) (UniProt P22680); assay: LTEA_HepaRG_CYP7A1: Life Technologies and Expression Analysis (LTEA) Assay for Cytochrome P450 7A1 (CYP7A1) using HepaRG (AID 2283496)
Outline: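 Using 0.5% DMSO as vehicle and baseline, chemicals were tested in duplicate over an 8-point range from 100 uM on HepaRG cells for 48 h; qRT-PCR signals were normalised to ACTB, GAPDH and POLR2A.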

[7] = read-out: Glutathione S-Transferase (GSTA2), GSTA2 (gene 2939); assay: LTEA_HepaRG_GSTA2: Life Technologies and Expression Analysis (LTEA) Assay for Glutathione S-Transferase (GSTA2) using HepaRG (AID 2283497)
Outline: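 GSTA2 transcript levels came from Fluidigm TaqMan qRT-PCR normalized to three housekeeping genes, fitted in both directions against DMSO. HepaRG cultures received chemicals for 48 h in serum-free induction medium (0.5% DMSO), 8 half-log concentrations up to 100 uM, duplicate.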

[8] = read-out: Glutamate-cysteine ligase catalytic (GCLC), GCLC (gene 2729); assay: LTEA_HepaRG_GCLC: Life Technologies and Expression Analysis (LTEA) Assay for Glutamate-cysteine ligase catalytic (GCLC) using HepaRG (AID 2283498)
Outline: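 Expression by TaqMan qRT-PCR, normalized to three housekeeping genes (ACTB, GAPDH, POLR2A), with up- or down-regulation fitted against DMSO. HepaRG cells dosed in duplicate for 48 h with 8 half-log concentrations up to 100 uM, vehicle 0.5% DMSO.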

[9] = read-out: growth arrest and DNA damage 45 (GADD45G), GADD45G (gene 10912); assay: LTEA_HepaRG_GADD45G: Life Technologies and Expression Analysis (LTEA) Assay for growth arrest and DNA damage 45 (GADD45G) using HepaRG (AID 2283499)
Outline: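 Gain or loss of GADD45G mRNA, quantified by TaqMan qRT-PCR against three housekeeping genes, is fitted in both directions relative to 0.5% DMSO. Human HepaRG cultures receive test chemical for 48 h at up to 100 uM.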

[10] = read-out: Cytochrome P450 4A22 (Homo sapiens) (UniProt Q5TCH4); assay: LTEA_HepaRG_CYP4A22: Life Technologies and Expression Analysis (LTEA) Assay for Cytochrome P450 4A22 (CYP4A22) using HepaRG (AID 2283495)
Outline: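 Readout is CYP4A22 transcript induction or loss, quantified by qRT-PCR and normalized to ACTB, GAPDH and POLR2A. Human HepaRG cells receive test chemicals for 48 h at eight half-log concentrations from 100 uM in 0.5% DMSO.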

Measured: AC50

Chain of Cytochrome P450 3A7 (Homo sapiens) (P24462 whole entry, looked up): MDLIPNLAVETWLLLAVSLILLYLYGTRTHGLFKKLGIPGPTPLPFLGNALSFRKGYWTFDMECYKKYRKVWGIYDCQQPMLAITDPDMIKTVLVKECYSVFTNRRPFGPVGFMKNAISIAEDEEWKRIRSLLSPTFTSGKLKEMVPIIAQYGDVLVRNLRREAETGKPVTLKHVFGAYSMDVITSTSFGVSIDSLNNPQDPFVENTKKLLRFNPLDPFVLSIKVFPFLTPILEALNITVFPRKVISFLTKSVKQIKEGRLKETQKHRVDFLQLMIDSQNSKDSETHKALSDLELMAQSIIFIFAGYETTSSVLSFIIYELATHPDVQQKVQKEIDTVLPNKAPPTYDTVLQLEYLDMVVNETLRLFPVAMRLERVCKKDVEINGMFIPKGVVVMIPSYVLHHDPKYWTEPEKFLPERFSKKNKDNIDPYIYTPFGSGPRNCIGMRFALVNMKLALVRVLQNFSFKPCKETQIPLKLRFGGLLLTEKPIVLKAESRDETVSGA

COC(=O)c1c(C(F)F)nc(C(F)(F)F)c(C2=NCCS2)c1CC(C)C
active: [3] 50 µM
not listed: [10]
inactive: all other assays above

COP(=S)(OC)SCn1nnc2ccccc2c1=O
not listed: [3] | [10]
inactive: all other assays above

COCc1cnc(C2=NC(C)(C(C)C)C(=O)N2)c(C(=O)O)c1 (stereo not drawn)
not listed: [3] | [10]
inactive: all other assays above

CS(=O)(=O)c1cc(C(F)(F)F)ccc1C(=O)c1cnoc1C1CC1
not listed: [3] | [10]
inactive: all other assays above

COC(=O)NC(=S)Nc1ccccc1NC(=S)NC(=O)OC
not listed: [3]
inactive: all other assays above

COCC(=O)N(c1c(C)cccc1C)C(C)C(=O)OC (stereo not drawn)
active: [5] 31.7 µM
not listed: [7] | [9] | [10]
inactive: all other assays above

CCSC(=O)N1CCCCCC1
not listed: [7] | [10]
inactive: all other assays above

Nc1cnn(-c2ccccc2)c(=O)c1Cl
not listed: [7] | [10]
inactive: all other assays above

CCOc1nc(F)cc2nc(S(=O)(=O)Nc3c(Cl)cccc3Cl)nn12
active: [3] 9.92 µM | [6] 36.7 µM
not listed: [10]
inactive: all other assays above

OC(c1ccc(Cl)cc1)(c1ccc(Cl)cc1)C(Cl)(Cl)Cl
active: [4] 50 µM | [5] 63.2 µM | [6] 75.9 µM | [9] 87.7 µM
inactive: [1] | [2] | [8]

CC(C)C1(C)N=C(c2ncccc2C(=O)O)NC1=O (stereo not drawn)
not listed: [2] | [7]
inactive: all other assays above

CO/N=C(/C1=NOCCO1)c1ccccc1Oc1ncnc(Oc2ccccc2Cl)c1F
inactive: [8]
active: [1] 12.7 µM | [2] 0.973 µM | [3] 12.4 µM | [4] 23.3 µM | [5] 19.8 µM | [10] 20.5 µM | [6] 24 µM | [9] 18.4 µM

COP(=O)(OC)O/C(C)=C/C(=O)N(C)C
inactive: all assays above

O=c1n(Cl)c(=O)n(Cl)c(=O)n1Cl
not listed: [2] | [7]
inactive: all other assays above

CC(C)N1C(=O)c2ccccc2NS1(=O)=O
not listed: [7]
inactive: all other assays above

CC1(C)C(C(=O)OC(C#N)c2cccc(Oc3ccccc3)c2)C1(C)C (stereo not drawn)
not listed: [3] | [10]
inactive: all other assays above
